# Reference: PubChem BioAssay (NCATS)
# Inconclusive results are not listed. Unmarked numbers belong to inactive results. Calls come from the whole dose curve; as a rule, active = well fitted inhibition curve with a large enough effect; inconclusive = small, poorly fitted or top-dose-only effect; inactive = flat fitted curve, though single readings scatter.
# Tested on: CP211
# Experiment: qHTS profiling for inhibitors of Plasmodium falciparum proliferation (AID 504749);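 note: 0% = DMSO vehicle and full inhibition = artemisinin control; nearly all actives have a fitted effect of over 60% in size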
# Conditions: P. falciparum in erythrocytes, SYBR Green DNA, 72 h; series mostly up to 28.7 µM; activity, negative = inhibition: at the top concentration
# Procedure, shortened: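 In a 72 h erythrocytic culture (37 C, humidified, 5% CO2) at 2.5% hematocrit and 0.3% starting parasitemia, compounds were tested; SYBR Green I in detergent lysis buffer stained parasite DNA overnight.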
row,Structure (SMILES),"activity, negative = inhibition"
1,NC(=O)N1c2ccccc2CC(=O)c2ccccc21,-21.2%
2,CNS(=O)(=O)Cc1ccc2[nH]cc(CCN(C)C)c2c1,0.106%
3,CCCc1cc(C(N)=S)ccn1,7.63%
4,CCCN[C@H]1CCc2nc(N)sc2C1,1.34%
5,COc1ccc(C(=O)CC(=O)c2ccc(C(C)(C)C)cc2)cc1,-5.62%
6,CC(C)Cn1cnc2c(N)nc3ccccc3c21,-2.5%
7,Nc1nc(N)nc(-c2cc(Cl)ccc2Cl)n1,-2.4%
8,OC(Cn1cncn1)(Cn1cncn1)c1ccc(F)cc1F,2.9%
9,CC(C)OC(=O)C(C(=O)OC(C)C)=C1SC=CS1,4.32%
10,NCCCC(O)(P(=O)(O)O)P(=O)(O)O,-0.0589%
11,CC1=CC(=O)c2ccccc2C1=O,1.47%
12,Nc1ccc(S(=O)(=O)Nc2ccccn2)cc1,-1.81% [at 12.8 µM]
13,Cc1noc(NS(=O)(=O)c2ccc(N)cc2)c1C,1.37%
14,O=c1cc(O)c(Cl)c[nH]1,-0.201%
15,Cn1nnc2c(C(N)=O)ncn2c1=O,-2.4%
16,CNC1CCCN(c2c(F)cc3c(=O)c(C(=O)O)cn(C4CC4)c3c2OC)C1 (configuration not stated),-9.47%
17,C#CCN[C@@H]1CCc2ccccc21,-3.4%
18,N[C@@H](C(=O)N[C@@H]1C(=O)N2C(C(=O)O)=C(Cl)CS[C@H]12)c1ccccc1,-4.98%
19,CN(C)CCc1c[nH]c2ccc(CS(=O)(=O)N3CCCC3)cc12,-3.84%
20,C[C@]12C=CC(=O)C=C1CC[C@@H]1[C@@H]2C(=O)C[C@@]2(C)[C@H]1CC[C@]2(O)C(=O)CO,8.74%
21,Nc1[nH]c(=O)ncc1F,2.24% [at 12.8 µM]
22,COc1ccc(-c2ccc3cc(C(=O)O)ccc3c2)cc1C12CC3CC(CC(C3)C1)C2,-0.934%
